Screens as filed in PubChem.
CtBP-E1A blk: qHTS Assay for Inhibitors of the CtBP/E1A Interaction; CtBP / adenovirus E1A interaction (AlphaScreen); AlphaScreen GST-E1A/His-CtBP binding, 1536-well; stronger effect = lower value; activity change, % (concentration not given with the values); hit rate 0.49% among 340,000; AID 651724, 2012; in the data active = activity change below about -65%; inconclusive = mostly about -30% to -63%
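In 5 uL wells, 23 nL compound meets equimolar GST-E1A and His-CtBP (5X stock 125 nM each) for 2 h, 37 °C. Beads (5X, 50 ug/mL) then 1 h, 37 °C, dark.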
Eya2 phos inh: qHTS Assay for Inhibitors of the Phosphatase Activity of Eya2; Protein phosphatase EYA2 (Homo sapiens), O00167; recombinant Eya2, OMFP fluorescence dephosphorylation (OMFP is methylfluorescein phosphate); Potency, µM (highest dose often 76.9 µM), for inactives: at the highest dose activity, negative = inhibition, usual class: inhibitors; hit rate 0.006% among 330,000; note: potency is the fitted concentration of half-maximal effect
Target sequence (O00167 whole entry, looked up): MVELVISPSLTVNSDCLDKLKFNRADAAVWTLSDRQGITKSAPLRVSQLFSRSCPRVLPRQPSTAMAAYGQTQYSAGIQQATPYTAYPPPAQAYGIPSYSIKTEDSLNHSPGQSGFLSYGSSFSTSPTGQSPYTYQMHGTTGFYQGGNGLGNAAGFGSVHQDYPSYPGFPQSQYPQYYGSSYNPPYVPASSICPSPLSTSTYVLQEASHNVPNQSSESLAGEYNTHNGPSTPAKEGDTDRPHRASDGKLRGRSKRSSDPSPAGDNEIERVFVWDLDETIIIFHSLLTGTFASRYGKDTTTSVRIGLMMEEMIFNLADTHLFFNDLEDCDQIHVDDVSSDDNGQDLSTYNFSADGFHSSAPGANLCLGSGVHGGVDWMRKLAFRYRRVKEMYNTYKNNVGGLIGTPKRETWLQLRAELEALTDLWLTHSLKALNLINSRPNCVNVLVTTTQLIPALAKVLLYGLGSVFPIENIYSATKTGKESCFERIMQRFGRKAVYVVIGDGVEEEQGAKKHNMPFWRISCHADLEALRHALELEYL
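Eya2 (0.2 uM) preincubated 10 min at ambient with compound, then OMFP substrate added at 50 uM; 10 min reaction in 50 mM HEPES pH 7.5, 50 mM NaCl, 5 uM MgCl2, 0.05% BSA, 1 mM DTT. Fluorescence read at Ex 485/Em 525 nm.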
uPA surface inh: qHTS for Inhibitors of Cell Surface uPA Generation | cell surface uPA generation assay, qHTS | Potency, µM (top dose mostly 38.3 µM), inactives show at the top dose activity change, negative = inhibition, actives largely listed as inhibitors | hit rate 0.31% among 330,000; active = well fitted inhibition curve with a large enough effect; inconclusive = small, poorly fitted or top-dose-only effect; inactive = no such curve, though single readings can be large or run the other way; tested in mouse RAW 264.7 cells; note: potency is the fitted concentration of half-maximal effect; nearly all actives have a fitted effect of over 55% in size
USP2a block: qHTS Assay for Inhibitors of Ubiquitin-specific Protease USP2a Using CHOP2 as the Reporter. USP2 core, Ub-CHOP2 coupled fluorogenic reporter, 485/531. AID 463254, 2010. Ubiquitin carboxyl-terminal hydrolase 2 (Homo sapiens), O75604. hit rate 0.01% among 330,000. Potency, µM (titrated, usually from 38.3 µM), without a hit: at the highest dose activity change, negative = inhibition, actives largely listed as inhibitors;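 note: potency is the fitted concentration of half-maximal effect; plate controls were DMSO wells for no effect and full inhibition by NEM control for full effect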
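Cell-free coupled assay: 10nM USP2 core preincubated 30min RT with compound in Tris-HCl pH 8.0/CaCl2/CHAPS buffer, then 25nM Ub-CHOP2 and 25nM reporter substrate; fluorescence (Ex 485/Em 531) read after 60min RT, normalized to NEM inhibition, concentration-response curves fitted.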
L3MBTL1 inh: qHTS Assay for the Inhibitors of L3MBTL1 | Potency, µM (series often up to 57.1 µM), for the others: top-dose activity, negative = inhibition, most hits filed as inhibitors | hit rate 0.66% among 230,000 | AlphaScreen L3MBTL1–H3K9me1 peptide binding | AID 485360, 2010 | Lethal(3)malignant brain tumor-like protein 1 (Homo sapiens), Q9Y468; note: potency is the fitted concentration of half-maximal effect; nearly all actives have a fitted effect of over 60% in size
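Displacement of a biotinylated histone H3(1-15) peptide monomethylated at Lys9 (75 nM) from L3MBTL1 (50 nM) was measured by AlphaScreen after a 30 min room-temperature compound incubation; cefsulodin titration served as intraplate control.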
Six1-Eya2 blk: qHTS Assay for Inhibitors of the Six1/Eya2 Interaction | Homeobox protein SIX1 (Homo sapiens) + Protein phosphatase EYA2 (Homo sapiens), … | AlphaScreen GST-Six1/His-Eya2 binding, biochemical; stronger effect = lower value | activity change, % (test concentration not listed) | hit rate 0.56% among 360,000; in the data active = activity change below about -65%; inconclusive = mostly about -30% to -63%
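Homogeneous AlphaScreen proximity assay pairing GST-Six1 with His-tagged Eya2 (added as 5X mix: 250 nM and 500 nM) in 50 mM Tris pH 8.0, 300 mM NaCl, 1 mM TCEP. Glutathione donor and nickel acceptor beads; 1 h, 37 °C, dark.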
Starred values were filed as active, the others as inactive; ? = inconclusive; . = no result given. In the library only some 1.2% were active in any assay of this set; here they are far more common. Unless noted, calls come from the whole dose curve; as a rule, active = well fitted curve in the direction sought with a large enough effect; inconclusive = small, poorly fitted or top-dose-only effect, or another doubt; inactive = no such curve, though single readings can be large; an effect the other way counts as inactive or inconclusive. Unless noted, % is set by controls: 0 for no effect and ±100 for the full control effect.

SMILES	CtBP-E1A blk	Eya2 phos inh	uPA surface inh	USP2a block	L3MBTL1 inh	Six1-Eya2 blk
CSc1ccccc1NC(=O)CN(C)C(=O)COc1cccc2cccnc12	-85*	0%	-5%	-27%	?	-85*
CCOC(=O)N1CCN(C2=C(NS(=O)(=O)c3ccc(C)cc3)C(=O)c3ccccc3C2=O)CC1	.	-7%	?	0%	.	?
C#CCOCCOCCOCCNc1nc(N2CCN(C(=O)CCCCCCCCCCNC(=O)[C@H](CCCCN)n3cc(C)nn3)CC2)nc(N2CCN(C(=O)CCCCCCCCCCNC(=O)[C@H](CCCN=C(N)N)n3cc(C[C@@H](C)CC)nn3)CC2)n1	-22	22µM*	?	11µM*	?	-13
CCc1ccc2nc(Nc3nc(COC)cc(=O)[nH]3)nc(C)c2c1	-6	8%	4%	3%	-4%	-3
Cc1nc2c(C(=O)NCc3ccc4c(c3)OCO4)c[nH]n2c(=O)c1Cl	?	-8%	14%	0%	7%	-26
CCOC(=O)C1=C(COC(=O)c2cc(OC)c(OC)c(OC)c2)NC(=O)NC1C (centres undefined)	-2	-7%	3%	-1%	-7%	-1
COc1ccc(CCC2CCNCC2)cc1	.	1%	-3%	0%	.	7
COC(=O)C1=C(C)NC(C)=C(C(=O)OC)C1c1cc2cc(C)ccc2[nH]c1=O	-14	-17%	-1%	3%	-1%	1
NC(c1csc(Nc2ccc(C(=O)NCCCO)cn2)n1)c1ccccc1Cl (centres undefined)	-77*	.	.	.	.	?
O=C(/C=C/c1ccc(Br)cc1)NC(=O)c1ccccc1O	?	2%	-17%	-1%	-24%	-14
Cc1cccc(N2CCC(N=CN(C)C)=N2)c1	-1	-11%	-3%	1%	-6%	4
O=C1C2C3C=CC(C2C(=O)N1c1nccs1)C1C(=O)N(c2nccs2)C(=O)C31 (centres undefined)	13	7%	8%	3%	.	-1
COc1ccc(-c2cc(=O)c3c(O)c(OC)c(O)cc3o2)cc1	-9	4%	10µM*	-5%	3%	-26
Nc1nnc(CCS(=O)(=O)c2ccc(Br)cc2)s1	.	0%	9%	-2%	0%	0
Nc1ccccc1-c1ccccc1N	6	-6%	-7%	-4%	37%	-3
CC(=O)c1ccccc1NC(=O)COC(=O)/C(=C/c1ccccc1)n1nnnc1C	-1	1%	-9%	0%	.	3
O=C(O)c1cccc(-c2ccc(/C=N/Nc3nn[nH]n3)o2)c1	19	3%	2%	-1%	20µM*	?
CC1Sc2ccc(C(=O)NCc3ccccn3)cc2NC1=O (centres undefined)	-15	19%	3.2µM*	-2%	3%	-4
N/C(=N\OC(=O)N1CCOCC1)c1ccc(Br)cc1	.	-3%	10µM*	0%	31%	-7
CN=C(c1ccc([N+](=O)[O-])cc1)N1CCCCC1	.	-2%	0%	-6%	15%	5
CC1CCc2c(sc(NC(=O)C3=COCCO3)c2C(N)=O)C1 (centres undefined)	.	17%	7.9µM*	0%	20%	-4
COc1cc(/C=N/NC(=O)c2cncc(Br)c2)cc([N+](=O)[O-])c1O	-96*	?	-5%	1%	32µM*	-91*
COc1cccc(CN(C(=O)Cn2nnc(-c3ccccc3F)n2)C(C(=O)NC(C)(C)C)c2ccncc2)c1 (centres undefined)	24	-23%	1%	0%	0%	17
CC1(C(=O)O)CCC(C(=O)NNC(=O)c2ccccc2Cl)C1(C)C (centres undefined)	-65*	.	7%	.	.	0
Cc1cc(C(=O)OCC(=O)Nc2cccc(S(N)(=O)=O)c2)c(C)o1	-68*	2%	-1%	0%	3%	-16
SMILES	CtBP-E1A blk	Eya2 phos inh	uPA surface inh	USP2a block	L3MBTL1 inh	Six1-Eya2 blk
Cc1ccc([N+](=O)[O-])cc1NC(=O)C(C)Sc1nnc(C)n1CC1CCCO1 (centres undefined)	-8	12%	-2%	0%	.	-3
CC(=O)c1ccc(NS(=O)(=O)c2ccc3c(c2)N(C)CCO3)cc1	3	6%	1%	0%	.	0
COc1ccc(S(=O)(=O)N2CCc3ccccc32)cc1C(=O)Nc1ccc(C(N)=O)cc1	-3	5%	14µM*	-1%	-8%	-10
Cc1ccc(NC(=O)CC2S/C(=N/N=C3/NC(=O)CS3)NC2=O)cc1 (centres undefined)	-23	15%	-4%	1%	?	-75*
Cn1c2ccccc2c2cc(/C=N/NC(=O)c3ccc(N)cc3)ccc21	-20	13%	-7%	-9%	.	-8
CCCn1nnc(NC(=S)NC(=O)c2ccc(-c3ccc(Br)cc3)o2)n1	-3	4%	-5%	1%	-11%	2
CC[C@]12CCCN3CCc4c(n(c5ccccc45)[C@@](O)(C(=O)OC)C1)[C@@H]32	2	12%	1%	0%	-3%	6
CCC(C)(C)c1ccc(OCCCC[n+]2cccc(C)c2C)c(C(C)(C)CC)c1	.	-9%	8.9µM*	-9%	2%	-2
Cc1ccc(S(=O)(=O)c2ncccc2[N+](=O)[O-])cc1	.	?	4µM*	-11%	.	-24
COc1ccc(NC(=O)c2cccc(N3C(=O)c4ccc(C(=O)Nc5ccc(OC)c(O)c5)cc4C3=O)c2)cc1O	-66*	5%	-14%	-1%	.	?
COc1ccccc1CN(C)C(=O)c1cc(-c2cccs2)nc2ccccc12	-5	-10%	1%	3%	.	-19
O=C(COC(=O)/C=C/c1ccc(Cl)cc1)Nc1cccc(S(=O)(=O)NC2=NCCCCC2)c1	-84*	-14%	9%	1%	-8%	-7
O=c1cc(-c2ccc(O)c(O)c2)oc2cc(O[C@@H]3O[C@H](CO)[C@@H](O)[C@H](O)[C@H]3O)cc(O)c12	-10	-14%	?	5%	4µM*	?
CCC(C)(C)c1ccc(OCCCC[n+]2ccc(C)cc2)c(C(C)(C)CC)c1	0	-18%	?	-1%	.	-1
O=C1C(Nc2ccc(O)cc2)=C/C(=N/S(=O)(=O)c2cccs2)c2ccccc21	?	-8%	-17%	2%	13µM*	-77*
O=C(N/N=C/C(Br)=C\c1ccccc1)c1ccco1	-82*	-2%	-10%	-2%	-6%	-8
